Assay results: the supplement of paper PMC12067926;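 active = growth AUC significantly below the DMSO wells by Dunnett test; inactive = the rest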

test system: Carnobacterium 1 (Carnobacterium gallinarum); assay: relative growth (AUC of 72 h growth curve relative to DMSO control, dAUC) (ratio); higher = more growth (less inhibition), active = hit call of the paper; conditions: 20 µM
Experimental: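 Environmental bacterial isolates (Iceland stream sediment and Silwood Park soil) and whole stream-sediment communities were grown in LB from a 1:100 dilution with each pesticide at 20 µM (1% DMSO). A600 was read hourly for 72 h and the area under a spline-fitted growth curve (AUC) was computed. dAUC is the mean AUC of 3 biological replicates divided by the mean AUC of the DMSO controls. Significance was tested by Dunnett's test against the DMSO control.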

SMILES | relative growth
CS(=O)(=O)c1cc(C(F)(F)F)ccc1C(=O)c1cnoc1C1CC1 | 1.43 (inactive)
CC(COc1ccc(Oc2ccccc2)cc1)Oc1ccccn1 (configuration not stated) | 1.38 (inactive)
CCCCN(CCCC)SN(C)C(=O)Oc1cccc2c1OC(C)(C)C2 | 1.51 (inactive)
COCC(=O)N(c1c(C)cccc1C)[C@H](C)C(=O)OC | 1.12 (inactive)
C[N+]1(C)CCCCC1 | 1.2 (inactive)
CNC(=O)Oc1cccc(/N=C/N(C)C)c1 | 0.892 (inactive)
CC1(C)C(C(=O)OC(C#N)c2cccc(Oc3ccccc3)c2)C1(C)C (configuration not stated) | 1.18 (inactive)
Nc1c(Cl)c(F)nc(OCC(=O)O)c1Cl | 1.23 (inactive)
CC(C)OC(=O)Nc1cccc(Cl)c1 | 1.5 (inactive)
CC(C)N1C(=O)c2ccccc2NS1(=O)=O | 0.693 (inactive)
Cc1cc(C)nc(Nc2ccccc2)n1 | 1.1 (inactive)
COCC(=O)N(c1c(C)cccc1C)C(C)C(=O)OC (configuration not stated) | 1.13 (inactive)
CN(C)C(CSS(=O)(=O)O)CSS(=O)(=O)O | 1.03 (inactive)
Fc1ccc(Oc2ccnc3cc(Cl)cc(Cl)c23)cc1 | 1.13 (inactive)
CN/C(=N\[N+](=O)[O-])NCc1cnc(Cl)s1 | 0.918 (inactive)
CCOC(=O)OC1=C(c2cc(C)ccc2C)C(=O)N[C@]12CC[C@@H](OC)CC2 | 1.17 (inactive)
CC1(C)[C@H](/C=C(\Cl)C(F)(F)F)[C@@H]1C(=O)OC(C#N)c1cccc(Oc2ccccc2)c1 (some centres not stated) | 1.38 (inactive)
CC(C)OC(=O)C(C(=O)OC(C)C)=C1SCCS1 | 0.826 (inactive)
CC(C)NC(=O)N1CC(=O)N(c2cc(Cl)cc(Cl)c2)C1=O | 1.02 (inactive)
CCOP(=S)(OCC)Oc1nc(Cl)c(Cl)cc1Cl | 1.1 (inactive)
O=C1C=C(N(Cc2ccc(Cl)nc2)CC(F)F)CO1 | 1.06 (inactive)
COP(N)(=O)SC (configuration not stated) | 0.69 (inactive)
CCC(CC)Nc1c([N+](=O)[O-])cc(C)c(C)c1[N+](=O)[O-] | 0.819 (inactive)
CC(Oc1ccc(Oc2nc3ccc(Cl)cc3o2)cc1)C(=O)O (configuration not stated) | 1.36 (inactive)
N#Cc1c[nH]cc1-c1cccc2c1OC(F)(F)O2 | 1.07 (inactive)
C[C@@H]1[C@@H](c2ccc(Cl)cc2)SC(=O)N1C(=O)NC1CCCCC1 | 0.881 (inactive)
CCCN(CCOc1c(Cl)cc(Cl)cc1Cl)C(=O)n1ccnc1 | 1.08 (inactive)
